Test results taken from PubChem BioAssay (Tox21).
Inconclusive results are not listed. The source made the active and inactive calls. Unless noted, the call rests on the fitted dose curve; in most records, active means well fitted curve in the direction sought with a large enough effect in the repeat runs; inconclusive means weak or mixed curves; inactive means no such curve, though single readings can be large; an effect the other way counts as inactive or inconclusive.

Key:
[1] = qHTS assay for small molecule agonists of the p53 signaling pathway (AID 651631; calls by dose curve; further: nearly all actives have a fitted effect of over 15% in size)
Method in brief: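 Testing took place in human colorectal HCT-116 cells with stable p53RE-driven beta-lactamase. After 16 h of compound exposure at 37 °C, a FRET substrate was added and fluorescence recorded 2 h later.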

[2] = qHTS assay for small molecules that induce genotoxicity in human embryonic kidney cells expressing luciferase-tagged ATAD5 (AID 651632); further: nearly all actives have a fitted effect of over 15% in size
Method in brief: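 Reporter cells (HEK293T) express luciferase-tagged ATAD5, a protein that accumulates after DNA damage. Treat 16 hr at 37C/5% CO2, add Amplite, wait 30 min at RT, and read luminescence.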

[3] = qHTS assay for small molecule agonists of the p53 signaling pathway - cell viability (AID 651633; calls by dose curve; further: series mostly up to about 83 µM; nearly all actives have a fitted effect of over 30% in size)
Method in brief: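 p53RE-bla cells were treated with compound for 16 hours at 37 C. Cytotoxicity was then measured as CellTiter-Glo luminescence after 30 min at room temperature.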

[4] = qHTS assay for small molecules that induce genotoxicity in human embryonic kidney cells expressing luciferase-tagged ATAD5 - cell viability (AID 651634; calls by dose curve; further: nearly all actives have a fitted effect of over 25% in size)
Method in brief: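 Seeding of 2,000 HEK293T ATAD5-luciferase cells per well preceded pin-tool compound transfer. Plates sat 15.5 hr at 37C under 5% CO2, then fluorescence was read after 30 min with CellTiter-Fluor.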

[5] = qHTS assay for small molecule disruptors of the mitochondrial membrane potential - cell viability (AID 720634; calls by dose curve;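 further: human HepG2 liver cancer cells; series mostly up to about 83 µM; nearly all actives have a fitted effect of over 20% in size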)
Method in brief: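 Measuring cytotoxicity alongside mitochondrial potential, the screen quantified ATP by luminescence in HepG2 cells after 1 hr compound incubation and a 30 min room-temperature CellTiter-Glo step.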

[6] = qHTS assay for small molecule disruptors of the mitochondrial membrane potential (AID 720635)
Method in brief: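 HepG2 cells exposed to compound 1 hr at 37C, then Mito-MPS dye 30 min. Ratio read of aggregate (540/590 nm) versus monomer (490/535 nm) fluorescence.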

[7] = qHTS assay to test for compound auto fluorescence at 590 nm (red) in HepG2 cells (AID 720674)
Method in brief: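 HepG2 cells, 2,000 per well in MEM with 10% FBS, attached overnight at 37 C, then got 23 nL compound or DMSO. After 1 hr at 37 C, 5% CO2, red fluorescence was read at 540/590 nm against Rose Bengal sodium as reference.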

[8] = qHTS assay to test for compound auto fluorescence at 535 nm (green) in HepG2 cells (AID 720675)
[9] = qHTS assay to test for compound auto fluorescence at 460 nm (blue) in HEK293 cells (AID 720678)
Method in brief: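 HEK293 cells (2,000 per well, medium with 10% dialyzed FBS) attached for 4-5 hr at 37C, then received compound and stood overnight at 37C, 5% CO2. Blue fluorescence was read at Ex/Em 405/460 nm and expressed relative to triamterene.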

[10] = qHTS assay to test for compound auto fluorescence at 590 nm (red) in HEK293 cells (AID 720679)
Method in brief: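 HEK293 cells (2,000/well, medium with 10% dialyzed FBS) attached for 4-5 hr at 37C, received 23 nL compound and were incubated overnight at 37C, 5% CO2. Red fluorescence was then read at 540/590nm Ex/Em, referenced to Rose Bengal sodium.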

[11] = qHTS assay to test for compound auto fluorescence at 535 nm (green) in HEK293 cells (AID 720680)
[12] = qHTS assay to test for compound auto fluorescence at 460 nm (blue) in HEK293 cell free culture (AID 720681)
Method in brief: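 Compounds were added to cell-free DMEM with 10% FBS and fluorescence read directly. The blue channel used 405 nm excitation and 460 nm emission, with triamterene as the reference fluorophore.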

[13] = qHTS assay to test for compound auto fluorescence at 535 nm (green) in HEK293 cell free culture (AID 720682)
Method in brief: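 DMEM + 10% FBS, cell-free; cpd or DMSO pinned in; Ex485/Em535 read; output as fluorescein-equivalent signal.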

[14] = qHTS assay to test for compound auto fluorescence at 590 nm (red) in HepG2 cell free culture (AID 720684)
Method in brief: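 Compounds are added to culture medium (MEM, 10% FBS) lacking cells, then fluorescence is read at excitation 540 nm, emission 590 nm, with Rose Bengal sodium as the equivalency standard.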

[15] = qHTS assay to test for compound auto fluorescence at 460 nm (blue) in HepG2 cell free culture (AID 720685)
Method in brief: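 Compound (23 nL) or DMSO pinned into cell-free MEM with 10% FBS; blue fluorescence read at 405/460 nm excitation/emission, expressed as auto-fluorescence equivalency to triamterene.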

[16] = qHTS assay to test for compound auto fluorescence at 460 nm (blue) in HepG2 cells (AID 720687)
Method in brief: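 HepG2 cells in MEM with 10% FBS, attached overnight at 37 C, were exposed to compound or DMSO for 1 hr at 37 C, 5% CO2. Blue fluorescence was read at 405/460 nm, with triamterene as reference fluorophore.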

[17] = target: Glucocorticoid receptor (Homo sapiens) (UniProt P04150); experiment: qHTS assay to identify small molecule agonists of the glucocorticoid receptor (GR) signaling pathway (AID 720691; active means well fitted activation curve with a large enough effect in the signal ratio in the repeat runs, not every such curve was filed as active; the % refers to the signal ratio)
Method in brief: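 Reporter read-out: fluorescence intensity following 2 h room-temperature LiveBLAzer B/G FRET substrate loading. Prior step: GR-bla HeLa cells held 4 h, then treated 18 h at 37 C.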

[18] = target: Glucocorticoid receptor (Homo sapiens) (UniProt P04150); experiment: qHTS assay to identify small molecule antagonists of the glucocorticoid receptor (GR) signaling pathway (AID 720692; active means well fitted inhibition curve with a large enough effect in the signal ratio in the repeat runs, not every such curve was filed as active; the % refers to the signal ratio)
Method in brief: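 Dexamethasone (5 nM final) stimulated a stably integrated GRE-beta-lactamase reporter in HeLa cells during 18 h co-incubation with compounds; signal was quantified as fluorescence intensity of B/G FRET substrate after 2 h.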

[19] = qHTS assay to test for compound auto fluorescence at 590 nm (red) in HEK293 cell free culture (AID 720683)
Method in brief: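 Cell-free wells of DMEM with 10% FBS received compound, and intrinsic fluorescence was read at excitation/emission 540/590 nm. Values expressed as equivalence to Rose Bengal sodium.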

[20] = qHTS assay to test for compound auto fluorescence at 535 nm (green) in HepG2 cell free culture (AID 720686)

Measured: Potency

Chain of Glucocorticoid receptor (Homo sapiens) (P04150 whole entry, looked up): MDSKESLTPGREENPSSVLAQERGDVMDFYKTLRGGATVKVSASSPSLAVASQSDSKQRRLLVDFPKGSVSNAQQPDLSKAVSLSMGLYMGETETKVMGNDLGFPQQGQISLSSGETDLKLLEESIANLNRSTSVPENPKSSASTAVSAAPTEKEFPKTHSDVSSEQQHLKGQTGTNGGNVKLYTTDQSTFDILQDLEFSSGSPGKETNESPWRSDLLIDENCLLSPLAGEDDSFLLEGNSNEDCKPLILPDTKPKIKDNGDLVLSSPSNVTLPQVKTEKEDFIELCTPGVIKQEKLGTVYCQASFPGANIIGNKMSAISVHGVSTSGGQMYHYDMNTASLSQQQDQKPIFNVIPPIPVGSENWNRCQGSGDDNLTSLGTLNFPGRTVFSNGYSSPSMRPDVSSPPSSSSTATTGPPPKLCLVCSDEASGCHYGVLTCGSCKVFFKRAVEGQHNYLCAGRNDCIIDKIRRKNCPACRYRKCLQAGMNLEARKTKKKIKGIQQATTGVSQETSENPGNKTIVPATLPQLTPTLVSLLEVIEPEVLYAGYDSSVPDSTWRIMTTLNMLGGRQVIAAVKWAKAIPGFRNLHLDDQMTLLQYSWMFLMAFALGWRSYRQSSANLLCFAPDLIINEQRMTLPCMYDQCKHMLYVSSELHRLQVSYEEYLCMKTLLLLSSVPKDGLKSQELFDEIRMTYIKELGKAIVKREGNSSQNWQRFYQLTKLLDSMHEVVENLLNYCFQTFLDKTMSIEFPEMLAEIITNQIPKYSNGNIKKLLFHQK

O=C(OCc1ccccc1)C(=O)OCc1ccccc1
not listed: [19] | [20]
inactive: all other assays above

CC(C)C[C@H](NC(=O)CNC(=O)[C@H](Cc1ccc(O)cc1)NC(=O)[C@H](CO)NC(=O)[C@H](Cc1c[nH]c2ccccc12)NC(=O)[C@H](Cc1cnc[nH]1)NC(=O)[C@@H]1CCC(=O)N1)C(=O)N[C@@H](CCCN=C(N)N)C(=O)N1CCC[C@H]1C(=O)NCC(N)=O (stereo in doubt)
not listed: [8] | [13] | [17] | [18]
inactive: all other assays above

C=C(C)C(=O)OCC(C)(C)COC(=O)C(=C)C
not listed: [6] | [17] | [18]
inactive: all other assays above

c1ccc2nccnc2c1
not listed: [13] | [16] | [17]
inactive: all other assays above

CCc1ccc(C=O)cc1
not listed: [13] | [18]
inactive: all other assays above

COc1cc(C(=S)N2CCOCC2)cc(OC)c1OC
not listed: [13] | [18] | [19]
inactive: all other assays above

C=C1CC/C=C(\C)CC[C@@H]2[C@@H]1CC2(C)C
not listed: [6] | [17] | [18]
inactive: all other assays above

Cc1ccc(C=O)cc1C
not listed: [19] | [20]
inactive: all other assays above

CCCCOC(=O)c1ccccc1
not listed: [8] | [16] | [18]
inactive: all other assays above

NCCS
not listed: [13] | [17] | [18]
inactive: all other assays above

CCCOC(=O)C(C)O (stereo not given)
not listed: [6] | [17] | [18]
inactive: all other assays above

CCCCCCCCCCCCCC
not listed: [13] | [17] | [18]
inactive: all other assays above

CC1(CO)CN(c2ccccc2)NC1=O (stereo not given)
not listed: [13] | [17] | [18]
inactive: all other assays above

CCCC/C=C\CCCCCCCCCC=O
not listed: [8] | [17] | [18]
inactive: all other assays above
